# Laboratory results published in PubChem BioAssay (NCI).
# This is part of a sample that, as a whole, favours compounds with a hit. Of some 79,000 tested, about 15% had one in any assay. Unmarked numbers belong to inactive results. Calls of active or inactive are those of the source. No stated cut-off is given here; in the data, active means growth inhibition above about 70%; inactive means the rest.
# Assays:
# [1] = NCI Yeast Anticancer Drug Screen. Data for the rad50 strain (AID 155);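 further: 0% = growth of vehicle-only cultures of the same strain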; settings: S. cerevisiae rad50 strain growth inhibition, stronger effect = higher value
# In short: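 Vehicle-treated cultures provide the reference for the growth inhibition reported for compound-exposed, repair-deficient yeast.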
# [2] = NCI Yeast Anticancer Drug Screen. Data for the mec2-1 strain (AID 157); settings: S. cerevisiae mec2-1 strain, stronger effect = higher value
# In short: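 mec2-1 yeast strain, carrying an alteration in DNA damage repair or cell cycle control, was exposed to compounds; growth inhibition was measured relative to vehicle-treated controls.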
# [3] = NCI Yeast Anticancer Drug Screen. Data for the sgs1 mgt1 strain (AID 161);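 further: 0% = growth of cultures given vehicle only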; settings: S. cerevisiae sgs1 mgt1 strain, stronger effect = higher value
# In short: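 Yeast cells carrying a defined DNA-repair defect were exposed to test compounds. Growth inhibition was measured relative to vehicle-treated controls.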
# [4] = NCI Yeast Anticancer Drug Screen. Data for the cln2 rad14 strain (AID 165);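 further: 0% = growth equal to vehicle treated cultures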; settings: S. cerevisiae cln2 rad14 strain, stronger effect = higher value
# In short: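 Yeast carrying cln2 and rad14 alterations (cell cycle control and DNA damage repair) were exposed to compounds. Growth inhibition was measured against vehicle-treated controls.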
# [5] = NCI Yeast Anticancer Drug Screen. Data for the bub3 strain (AID 167); settings: S. cerevisiae bub3 mutant strain, stronger effect = higher value
# In short: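 Mutant yeast screening strain plus compound; vehicle-treated cultures serve as the 0% inhibition reference.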
# [6] = NCI Yeast Anticancer Drug Screen. Data for the mlh1 rad18 strain (AID 175); settings: S. cerevisiae mlh1 rad18 strain growth inhibition, stronger effect = higher value
# In short: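 Growth inhibition of the yeast strain was measured after compound exposure and expressed relative to vehicle-treated controls. The strain carries defined defects in DNA damage repair.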
# [7] = at 5.0 µM (retest, dose inferred, filed as 0.5)
# [8] = at 50.0 µM (retest, dose inferred, filed as 5.0)
SMILES,"growth inhibition [1, 7]","growth inhibition [1, 8]",growth inhibition ([1]; at 50.0 µM),"growth inhibition [2, 7]","growth inhibition [2, 8]",growth inhibition ([2]; at 50.0 µM),"growth inhibition [3, 7]","growth inhibition [3, 8]",growth inhibition ([3]; at 50.0 µM),"growth inhibition [4, 7]","growth inhibition [4, 8]",growth inhibition ([4]; at 50.0 µM),"growth inhibition [5, 7]","growth inhibition [5, 8]",growth inhibition ([5]; at 50.0 µM),"growth inhibition [6, 7]","growth inhibition [6, 8]",growth inhibition ([6]; at 50.0 µM)
Brc1ccc(C2c3ccccc3-c3ccccc32)cc1,21%,97% (active),94.5% (active),16%,97% (active),94.7% (active),15%,95% (active),96.6% (active),0%,97% (active),94% (active),2%,98% (active),95.8% (active),-4%,97% (active),94.8% (active)
Cn1c(=O)c2c(nc(OCC(C)(C)C)n2C)n(C)c1=O,4%,2%,-5.2%,0%,5%,10.9%,3%,-1%,26.1%,9%,8%,8.75%,0%,3%,16.9%,-13%,3%,23.8%
O=C(CCN1CCN(c2cccc(Cl)c2)CC1)N1CCc2c([nH]c3ccccc23)C1c1cccnc1 (stereo not given),17%,17%,90.4% (active),10%,10%,92% (active),8%,8%,90.4% (active),9%,9%,92% (active),8%,8%,91.3% (active),23%,23%,89.7% (active)
O=c1c2[nH]c3cccc(Cl)c3c2cnn1-c1ccc(F)cc1,4%,47%,96.7% (active),2%,74% (active),97.2% (active),9%,35%,96.6% (active),2%,85% (active),94.5% (active),2%,53%,98% (active),-2%,79% (active),97% (active)
CCCCCCCCCCCC(=O)OCC1CO1 (stereo not given),-6%,-26%,-11.7%,-13%,-8%,-4.65%,6%,1%,24.6%,29%,-55%,34%,9%,-44%,-6.5%,-16%,3%,-11.4%
CCN(CC)CCC(=O)NC1c2ccc(Cl)cc2Oc2c(C)cccc21 (stereo not given),-23%,21%,54.6%,-1%,-7%,-14.2%,2%,19%,40.6%,18%,51%,15.2%,3%,7%,-30.5%,8%,44%,17.6%
CCCCn1c(C)nc2cc(C(F)(F)F)cc(N)c21,0%,41%,78.6% (active),-4%,35%,48.3%,0%,31%,93.6% (active),-5%,8%,6.6%,-8%,10%,31.9%,-11%,65%,43.5%
Cc1ccc(S(=O)(=O)NNc2nc(N3CCOCC3)nc(N3CCOCC3)n2)cc1,1%,-4%,28.1%,2%,2%,15.4%,10%,6%,63%,3%,-8%,70.6% (active),-1%,-1%,17.9%,0%,-4%,26.3%
O=C1C(c2ccccc2)=[N+]([O-])c2cc([N+](=O)[O-])c(/C(Cl)=C/c3ccccc3)cc21,4%,8%,54.8%,5%,33%,94.5% (active),6%,16%,71.5% (active),11%,9%,39.2%,7%,7%,97.9% (active),3%,3%,96.2% (active)
COc1ccc2c(c1)CC[C@@H]1C2CC[C@]2(C)OC(=O)CCC12 (stereo not given in full),-23%,98% (active),73.1% (active),-5%,89% (active),66.8%,-15%,93% (active),77.1% (active),-4%,92% (active),67.3%,-31%,97% (active),72.7% (active),12%,97% (active),71.7% (active)
COC1(OC)C2(Cl)C(Cl)=C(Cl)C1(Cl)C1C2C2CC1(C(=O)O)c1ccccc12 (stereo not given),29%,29%,92% (active),23%,23%,93.4% (active),17%,17%,93% (active),26%,26%,91.5% (active),26%,26%,90.8% (active),41%,41%,90.5% (active)
C=C1CC(c2ccc(OCCCN3C(=O)c4ccccc4C3=O)cc2)OC1=O (stereo not given),33%,71% (active),10.1%,30%,82% (active),-3.6%,28%,67%,15%,23%,63%,29.1%,33%,80% (active),8.8%,34%,86% (active),-6%
CCOC(=O)C(CC(=O)O)=C(c1ccccc1)c1ccccc1,-10%,-7%,17.5%,-5%,-8%,18.5%,3%,14%,7.9%,-31%,4%,79.7% (active),11%,0%,25.1%,-10%,7%,-7.95%
COc1ccccc1/C=C/c1ccnc2ccccc12,31%,97% (active),72.7% (active),15%,97% (active),90.2% (active),24%,98% (active),88% (active),13%,84% (active),65.1%,24%,97% (active),84.8% (active),24%,96% (active),91.7% (active)
CCCCCCCCCCCCCCCCCC1=NCCN1,6%,98% (active),54%,-4%,98% (active),99.3% (active),1%,98% (active),42%,1%,99% (active),98% (active),8%,98% (active),99.3% (active),-1%,97% (active),99.2% (active)
O=C(Nc1ccccc1)ON=C1CCCCC1,3%,75% (active),80% (active),-31%,36%,63.6%,3%,68%,94.2% (active),6%,27%,61.8%,50%,44%,77.2% (active),5%,62%,89.6% (active)
COc1ccc(C2C3CCCC(C(c4ccc(OC)cc4)N2C)C32NC(=O)NC2=O)cc1 (stereo not given),63%,98% (active),97.2% (active),25%,98% (active),98% (active),23%,98% (active),97.8% (active),2%,97% (active),97.2% (active),3%,97% (active),97.8% (active),29%,95% (active),97.6% (active)
O=[N+]([O-])c1ccc(C(Cl)Cc2ccc(Cl)cc2)cc1 (stereo not given),10%,66%,90.2% (active),7%,64%,82.5% (active),22%,91% (active),93.7% (active),-8%,61%,62.6%,20%,82% (active),94.3% (active),-18%,71% (active),89.1% (active)
CCC1CCC(CC)C1O (stereo not given),1%,6%,34.9%,0%,-3%,22.9%,2%,0%,26.8%,1%,4%,29.8%,1%,2%,78.7% (active),-2%,2%,28.5%
Cc1ccc(N2CC(O)CN(c3ccc(C)cc3)CC(O)C2)cc1 (stereo not given),0%,3%,20.4%,-7%,-13%,18.1%,-29%,1%,24.9%,6%,-10%,6.55%,3%,1%,15.3%,33%,0%,23.2%
